From PubChem BioAssay
Compounds with a hit are over-represented: about 6.7% of the library has one in this group of screens.
C diff HTS – C. difficile growth inhibition; Clostridium difficile clinical isolate growth, OD600, 24 h; hits give low values; growth activity, negative = inhibition, % at 16 µg/mL (by protocol); hit rate 0.25% among 86,000; AID 1259249;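 active means mean growth activity at or below -80% and every replicate also at or below -80%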;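 further: 0% = DMSO wells and -100% = levofloxacin 16 µg/mL wells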
Pf Dd2 growth – inhibitors of Plasmodium falciparum Dd2 growth; P. falciparum Dd2 growth, SYBR Green, 72 h; hits give low values; activity change, % at 10 µM; hit rate 2.3% among 94,000; AID 1159554; in the data active means activity change below about -80%
Tcruzi prolif – blocks T. cruzi growth in NIH3T3 culture | T. cruzi beta-gal in NIH3T3, GalScreen luminescence, 90 h | inhibition, % at 8.34 µM | hit rate 5.9% among 77,000;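 active means mean inhibition above about 93%, with at least 55% of replicates each passing it, limit read from the data, passing the limit was not always enough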
* = called active by the depositor; ? = inconclusive; / = no result given; ! = not active in a repeat.

SMILES | C diff HTS | Pf Dd2 growth | Tcruzi prolif
COc1ccc(C#Cc2ccc([C@@H]3[C@@H](CO)N4CCCCN(Cc5ccccc5F)C[C@@H]34)cc2)cc1 | 22.4 | -53.1 | 26.8
O=C(NCC[C@@H]1CC[C@H](NS(=O)(=O)Cc2ccccc2)[C@H](CO)O1)C1CC1 | 1.9 | -12.9 | /
C[C@@H]1CN([C@H](C)CO)S(=O)(=O)c2ccc(C3=CCCCC3)cc2O[C@@H]1CN(C)CC1CC1 | / | -50.0 | 66.8
C[C@H](CO)N1C[C@H](C)[C@@H](CN(C)C(=O)Nc2ccc(C(F)(F)F)cc2)Oc2c(NC(=O)CCCCCC(=O)Nc3ccccc3N)cccc2C1=O | 7.8 | -83.5* | /
C[C@@H]1CN([C@@H](C)CO)C(=O)c2cc(NS(=O)(=O)c3ccccc3)ccc2O[C@@H](C)CCCCO[C@@H]1CN(C)Cc1ccc2c(c1)OCO2 | / | -74.3 | /
COc1ccc2c3c([nH]c2c1)[C@@H](CO)N(Cc1ccncc1)CC31CN(Cc2ccc(-c3ccccn3)cc2)C1 | 4.3 | ? | /
C[C@@H]1CN([C@H](C)CO)S(=O)(=O)c2ccc(C#Cc3ccncc3)cc2O[C@@H]1CN(C)C(=O)C1CC1 | / | -24.5 | 80.1
C[C@@H]1CN([C@H](C)CO)C(=O)c2cc(C#CCc3ccccc3)cnc2O[C@H]1CN(C)CC1CCCC1 | 8.3 | -94.2* | 91.6
COc1ccccc1C#Cc1ccc([C@H]2[C@@H](C#N)N(C(=O)C3CC3)[C@H]2CO)cc1 | 4.7 | -85.2* | 91.4
COC(=O)C[C@H]1CC[C@H]2[C@@H](COC[C@@H](O)CN2S(=O)(=O)c2ccc(F)cc2)O1 | -3.6 | 14.3 | 40.1
COc1ccc2c3c([nH]c2c1)[C@@H](CO)NCC31CCN(S(=O)(=O)c2cccs2)CC1 | -4.1 | -48.6 | /
C[C@@H]1CN([C@@H](C)CO)C(=O)c2cc(NS(=O)(=O)c3ccccc3)ccc2O[C@@H](C)CCCCO[C@@H]1CN(C)S(=O)(=O)c1ccc(Cl)cc1 | 4.0 | -85.1* | /
C[C@@H]1CN([C@H](C)CO)C(=O)c2cccc(NC(=O)Nc3ccccc3)c2O[C@@H]1CN(C)Cc1ccc(C(=O)Nc2ccccc2N)cc1 | 0.6 | -90.8* | 57.4
COc1ccc(C#Cc2ccc([C@@H]3[C@H](CO)N4CCCCN(Cc5ccccc5F)C[C@@H]34)cc2)cc1 | -96.6* | -82.3* | 16.1
C[C@@H]1CN([C@@H](C)CO)C(=O)c2cc(NC(=O)Nc3ccc4c(c3)OCO4)ccc2O[C@@H](C)CCCCO[C@H]1CN(C)Cc1ccc(Cl)c(Cl)c1 | 4.8 | -59.1 | 69.1
COc1ccc(NC(=O)Nc2ccc3c(c2)C(=O)N([C@H](C)CO)C[C@H](C)[C@@H](CN(C)CC2CC2)OCCCC[C@@H](C)O3)cc1 | 5.4 | -59.4 | 37.6
C[C@H](CO)N1C[C@H](C)[C@@H](CN(C)C(=O)C2CCC2)Oc2cc(-c3ccncc3)ccc2S1(=O)=O | / | -10.3 | 70.5
CC(C)NC(=O)N(C)C[C@H]1OCCCC[C@@H](C)Oc2ccc(NS(=O)(=O)c3ccc(F)cc3)cc2C(=O)N([C@@H](C)CO)C[C@@H]1C | -6.8 | / | -32.9
Cc1ccc(S(=O)(=O)Nc2ccc3c(c2)C(=O)N([C@@H](C)CO)C[C@H](C)[C@H](CN(C)S(=O)(=O)c2ccc(Cl)cc2)O3)cc1 | 43.4 | -8.5 | /
C[C@@H]1CN([C@@H](C)CO)C(=O)c2cccc(NC(=O)CCCCCC(=O)Nc3ccccc3N)c2O[C@H]1CN(C)Cc1ccncc1 | -2.1 | -40.1 | /
C[C@H](NC(=O)C[C@@H]1CC[C@H](NC(=O)C2CCOCC2)[C@H](CO)O1)c1ccccc1 | -0.1 | -3.0 | -21.7
Cc1noc(C)c1NC(=O)N(C)C[C@H]1Oc2ccc(NC(=O)Nc3cccc4ccccc34)cc2C(=O)N([C@@H](C)CO)C[C@@H]1C | -10.8 | 24.7 | 5.2
CN(C)C(=O)c1cccc(-c2ccccc2[C@H]2[C@@H](C#N)N(C(=O)C3CCC3)[C@@H]2CO)c1 | -0.2 | 7.4 | /
Cc1ccc(S(=O)(=O)N(C)C[C@H]2OCCCC[C@@H](C)Oc3ccc(NC(=O)CCCCCC(=O)Nc4ccccc4N)cc3C(=O)N([C@H](C)CO)C[C@@H]2C)cc1 | -2.2 | -86.9* | /
O=C(C[C@H]1CC[C@H]2[C@@H](COC[C@H](O)CN2S(=O)(=O)c2cccc(Cl)c2)O1)Nc1ccc(-c2ccccc2)cc1 | 2.0 | -17.3 | 89.7
SMILES | C diff HTS | Pf Dd2 growth | Tcruzi prolif
C[C@@H]1CCCCO[C@@H](CN(C)CC2CCCCC2)[C@@H](C)CN([C@@H](C)CO)C(=O)c2cc(NC(=O)Nc3ccc4c(c3)OCO4)ccc2O1 | -3.4 | -65.7 | 91.9
Cc1ccc(S(=O)(=O)N(C)C[C@@H]2Oc3c(NC(=O)c4ccncc4)cccc3C(=O)N([C@@H](C)CO)C[C@H]2C)cc1 | -11.9 | -10.7 | -20.5
CO[C@@H]1CN(C)C(=O)c2ccc(NS(=O)(=O)c3ccc(Cl)cc3)cc2OC[C@H](C)NC[C@@H]1C | 2.6 | 23.4 | -18.1
COc1ccc(S(=O)(=O)N(C)C[C@H]2Oc3c(NC(=O)CCCCCC(=O)Nc4ccccc4N)cccc3C(=O)N([C@@H](C)CO)C[C@H]2C)cc1 | -5.8 | -92.1* | /
O=C(C1CCC1)N1C[C@@H]2N[C@H](C1)C2c1ccc(/C=C/c2ccccc2)cc1 (some centres undefined) | 60.9 | -77.1 | /
CCC(=O)Nc1ccc2c(c1)C(=O)N(C)C[C@@H](OC)[C@H](C)CN(C(=O)COC)[C@@H](C)CO2 | / | 15.7 | /
CNC[C@@H]1Oc2cc(C#CCC(C)C)ccc2S(=O)(=O)N([C@@H](C)CO)C[C@H]1C | -1.2 | -61.7 | 34.6
O=S(=O)(c1ccccc1)N1C[C@@H]2N[C@H](C1)C2c1ccc(/C=C/c2ccccc2)cc1 (some centres undefined) | -96.3*! | -36.6 | /
C[C@H]1CN([C@@H](C)CO)C(=O)c2cc(NC(=O)C3CC3)ccc2O[C@@H]1CN(C)Cc1ccc2c(c1)OCO2 | -0.3 | 5.6 | -1.0
C[C@@H]1CN([C@@H](C)CO)C(=O)c2cc(C#Cc3ccccn3)cnc2O[C@@H]1CN(C)Cc1ccccc1 | 1.3 | -18.6 | 74.6
C[C@H]1CCCCO[C@@H](CN(C)Cc2ccccc2)[C@@H](C)CN([C@@H](C)CO)C(=O)c2cc(NC(=O)Nc3ccc4c(c3)OCO4)ccc2O1 | -3.2 | -85.7* | 93.5
O=C(C[C@H]1CC[C@H]2[C@@H](COC[C@H](O)CN2C(=O)Nc2ccc(Cl)c(Cl)c2)O1)NCc1ccc(F)cc1 | -93.7* | -33.7 | 57.5
COCCNC(=O)C[C@H]1CC[C@H]2[C@@H](COC[C@@H](O)CN2Cc2cccc(-c3ccncc3)c2)O1 | -0.7 | -3.7 | -32.5
C[C@@H]1CN([C@H](C)CO)C(=O)c2cccc(NS(=O)(=O)c3cn(C)cn3)c2O[C@H]1CN(C)Cc1ccc(C(F)(F)F)cc1 | -2.9 | -6.9 | 35.9
COc1ccc(CN(C)C[C@H]2OCCCC[C@H](C)Oc3ccc(NC(=O)Nc4ccc(OC)cc4)cc3C(=O)N([C@@H](C)CO)C[C@H]2C)cc1 | / | 19.8 | 2.4
Cc1noc(C)c1S(=O)(=O)Nc1ccc2c(c1)C(=O)N([C@H](C)CO)C[C@H](C)[C@H](CN(C)Cc1ccc(C(=O)Nc3ccccc3N)cc1)O2 | 8.0 | -74.4 | /
C[C@H]1CCCCO[C@@H](CN(C)C(=O)C2CCCCC2)[C@@H](C)CN([C@@H](C)CO)C(=O)c2cc(NC(=O)CCC(F)(F)F)ccc2O1 | -4.2 | -81.6* | -6.8
O=C(C[C@@H]1C[C@H]2c3cc(NC(=O)C4CCOCC4)ccc3O[C@H]2[C@H](CO)O1)NCc1ccccc1F | -6.4 | -10.3 | -24.4
COc1ccc(NC(=O)Nc2cccc3c2O[C@H](CN(C)S(=O)(=O)c2ccc(F)cc2)[C@H](C)CN([C@@H](C)CO)C3=O)cc1 | -6.9 | -19.9 | -2.6
C[C@@H]1CCCCO[C@@H](CN(C)Cc2ccc(Cl)c(Cl)c2)[C@H](C)CN([C@H](C)CO)C(=O)c2cc(NC(=O)c3ccccc3)ccc2O1 | 9.8 | -80.7* | /
